Assay outcomes (PubChem)
Compounds with a hit are over-represented: about 0.85% of the library has one in this group of screens.
CCT modulator = High-Throughput Screening for Modulators of Cytosolic Chaperonin Activity; purified chaperonin ATPase assay, HTRF ADP detection, 30 min; activity change, % (test concentration not listed), hits read low; 360,000 tested, 0.3% active; AID 651819, 2012; in the data active = activity change below about -30%; also: % is scaled to controls: 0 for no effect and ±100 for the full control effect
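We incubate TRiC, 40 or 20 nM final, with library compounds at 76 uM and 10 uM ATP for 30 min at 37 °C. ADP formed is detected with Transcreener HTRF reagents after 30 min at room temperature.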
Mm-Cpn inhibitor = Inhibitors of TCP-1 ring complex (TRiC) of Methanococcus maripaludis (MmCpn): qHTS; AID 504842, 2011; purified Mm-Cpn ATPase, ADP Transcreener TR-FRET; Potency, µM (series often up to 76.9 µM), without a hit: at the top dose activity, negative = inhibition, hits mostly inhibitors; Chaperonin Mm-Cpn (Methanococcus maripaludis); 330,000 tested, 0.031% active; also: potency is read from the fitted curve at half-maximal effect; % is scaled to controls: 0 for no effect and ±100 for the full control effect; nearly all actives have a fitted effect of over 80% in size
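Reaction buffer contained 30 mM Tris pH 7.4, 100 mM KCl, 5 mM MgCl2 and 1 mM DTT. Mm-CPN (25 nM final) hydrolysed 10 uM ATP over 30 min at 37°C; ADP was read by HTRF.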
mIDH1 inhibitor = qHTS for Inhibitors of mutant isocitrate dehydrogenase 1 (IDH1): qHTS; Potency, µM (top dose mostly 76.6 µM), for inactives: at the top dose activity change, negative = inhibition, usual class: inhibitors; IDH1-R132H enzyme, NADPH consumption, diaphorase/resazurin fluorescence; 390,000 tested, 0.093% active; Isocitrate dehydrogenase [NADP] cytoplasmic (Homo sapiens), O75874; also: potency is read from the fitted curve at half-maximal effect; % is scaled to controls: 0 for no effect and ±100 for the full control effect; nearly all actives have a fitted effect of over 65% in size
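IDH1-R132H (0.5 ug/mL) preincubated 30 min with compound, then NADPH (0.016 mM) and alpha-KG (2 mM) added; 80 min at RT, pH 7.5. Remaining NADPH coupled via diaphorase/resazurin to fluorescence (540/590 nm); concentration-response curves normalized to no-enzyme control.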
pAkt inh = HTS Assay for Inhibitors of Akt Phophorylation: Primary Screen | 360,000 tested, 0.32% active | AID 651550, 2012 | Neuro2A IGF-stimulated pAkt S473 HTRF, 20 min; hits give low values | activity change, % for hits at 50 µM; in the data active = activity change below about -80%; also: % is scaled to controls: 0 for no effect and ±100 for the full control effect
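Neuro2A cells in DMEM with 0.5% FBS, overnight at 37 deg C, given compound at single 50 µM final, then IGF (6 nM final) for 20 min at 37 deg C. Lysed; phospho-Akt Ser473 by HTRF after 24 h, 665/615 ratio.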
GLS inh = qHTS for Inhibitors of Glutaminase (GLS). Glutaminase kidney isoform, mitochondrial (Homo sapiens), O94925. GLS enzymatic activity, qHTS titration. Potency, µM (highest dose often 45.5 µM), for inactives: at the top dose activity change, negative = inhibition, most hits filed as inhibitors. 410,000 tested, 0.21% active. AID 624170, 2012; also: potency is read from the fitted curve at half-maximal effect; % is scaled to controls: 0 for no effect and ±100 for the full control effect
Target sequence (O94925 whole entry, looked up, canonical isoform): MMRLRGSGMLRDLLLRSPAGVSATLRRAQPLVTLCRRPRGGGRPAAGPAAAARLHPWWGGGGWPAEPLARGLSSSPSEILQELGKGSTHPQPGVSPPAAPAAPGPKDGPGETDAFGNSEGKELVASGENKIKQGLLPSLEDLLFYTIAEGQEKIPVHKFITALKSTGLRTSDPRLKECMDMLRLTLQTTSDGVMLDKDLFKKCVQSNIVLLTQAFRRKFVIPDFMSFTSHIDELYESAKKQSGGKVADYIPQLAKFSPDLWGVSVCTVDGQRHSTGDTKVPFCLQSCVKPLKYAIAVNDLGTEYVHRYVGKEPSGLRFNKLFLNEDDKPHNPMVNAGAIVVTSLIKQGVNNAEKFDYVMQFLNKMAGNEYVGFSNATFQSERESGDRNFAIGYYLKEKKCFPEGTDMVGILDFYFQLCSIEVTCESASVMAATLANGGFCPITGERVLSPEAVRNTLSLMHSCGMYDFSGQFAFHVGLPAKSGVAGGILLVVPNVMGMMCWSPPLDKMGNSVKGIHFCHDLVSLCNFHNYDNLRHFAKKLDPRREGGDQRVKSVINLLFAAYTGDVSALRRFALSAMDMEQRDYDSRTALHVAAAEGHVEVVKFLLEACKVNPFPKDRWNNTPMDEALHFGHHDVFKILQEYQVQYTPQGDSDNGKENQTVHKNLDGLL
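Coupled fluorescence readout: glutamate oxidase/HRP/Amplex Red detect glutamate formed by hKGA from L-glutamine (1 mM solution added). Buffer 45 mM KH2PO4 pH 8.2, 0.02% Tween-20; reads at t0 and 30 min RT.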
Glioma ERSR ind = qHTS for Inducers of the Endoplasmic Reticulum Stress Response (ERSR) in Human Glioma: qHTS; 420,000 tested, 0.02% active; Potency, µM, for inactives: at the highest dose activation, actives largely listed as activators; U87-MG GRP78 promoter luciferase reporter, 16 h; also: potency is read from the fitted curve at half-maximal effect; series mostly up to about 76 µM; % of control where 0% means no effect; nearly all actives have a fitted effect of over 35% in size
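Stably transfected U87-MG human glioma cells carrying a GRP78-based luminescent sensor were seeded at 1000 cells/well, pin-dosed with compounds and incubated 16 h. Luciferase reagent was then added, and end-point luminescence was read after 10 min at room temperature.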
* hit, by the source's call; i = inactive; u = inconclusive; x = not tested or not shown. Unless noted, calls follow the shape of the dose curve; as a rule, active = well fitted curve in the direction sought with a large enough effect; inconclusive = small, poorly fitted or top-dose-only effect, or another doubt; inactive = no such curve, though single readings can be large; an effect the other way counts as inactive or inconclusive.

SMILES | CCT modulator | Mm-Cpn inhibitor | mIDH1 inhibitor | pAkt inh | GLS inh | Glioma ERSR ind
CCN(CC)c1ccc(N=C2C=CC(=O)C=C2NC(C)=O)cc1 | 2 | x | 0% | i | 11µM* | 0%
COc1ccccc1Cn1c(=S)[nH]c2cc(C(=O)N3CCCC3)ccc2c1=O | -1 | -2% | 0% | i | u | -3%
OC1(c2cccnc2)CCN(Cc2ccc3c(c2)CN(Cc2ccc(F)c(F)c2)CCO3)CC1 | x | x | x | x | x | -2%
CCN=C1Sc2nc3ccc(OCC)cc3cc2CN1CCOC | 1 | u | -3% | i | 11% | 4%
CC(=O)c1c(C)oc2ccc(NS(=O)(=O)c3ccc(C)cc3)cc12 | 0 | 1% | -6% | i | -8% | -3%
COc1cc(C)ccc1NC(=O)c1ccc(S(=O)(=O)N2CCOCC2)cc1 | -30* | -1% | -2% | i | 12% | 2%
Cc1ccc2c(c1)c1c3n2CCN(C=O)C3CCC1 (configuration not stated) | 2 | -3% | 1% | i | 13% | -1%
CCOc1cc(C)nc(N2CCCC(C(=O)NCc3ccccc3F)C2)n1 (configuration not stated) | -41* | 0% | 2% | i | 17% | 0%
COc1ccccc1Cn1c(=O)c2ccccc2n2c(SCC(=O)N3CCCCC3)nnc12 | -1 | -1% | -1% | i | 16µM* | -5%
COC(=O)C1(C)NC(c2cccs2)C2C(=O)N(c3ccc(F)cc3)C(=O)C21 (configuration not stated) | 0 | 0% | 11% | -107%* | 3% | -1%
CCOC(=O)c1cc(C(C)=O)n2ccccc12 | 3 | 1% | 7% | x | 0% | -6%
Cn1c(-c2ccncc2)nc2cc(C(=O)N[C@H]3CCCCNC3=O)cc(NC(=O)C3CCC3)c21 | x | x | x | x | x | -3%
COC(=O)c1ccc(CN2CCOc3ccc(CN4CCC(O)(c5cccnc5)CC4)cc3C2)cc1 | x | x | x | x | x | -3%
CSc1nccn1CC(=O)Nc1ccc(F)cc1 | 0 | 0% | 4% | -114%* | 4% | -2%
COc1ccc(CCNC(=O)C2CCN(S(=O)(=O)c3cccc4cccnc34)CC2)cc1OC | -46* | -2% | 0% | i | 10% | -4%
Cc1cc(C)cc(N2C(=O)C3C4C=CC(C4)C3C2=O)c1 (configuration not stated) | -3 | -2% | 1% | -104%* | 4% | -5%
Cn1c(NCCO)nc2c1c(=O)n(Cc1ccc(F)cc1)c(=O)n2C | -6 | -1% | -5% | i | 22% | -3%
COc1ccc(NC(=O)CSc2nc3ccc(Nc4nc(N5CCOCC5)nc(N5CCOCC5)n4)cc3s2)cc1 | -75* | -4% | 4% | x | 0% | -6%
Cc1ccc2nc(-c3ccc(NC(=O)CN(c4ccccc4C)S(C)(=O)=O)cc3)sc2c1 | -4 | u | -2% | -107%* | -2% | -3%
Cc1cccc2nc(CNC(=O)CN3Cc4cc(Cl)ccc4OC(C)C3)cn12 (configuration not stated) | x | x | x | x | x | -4%
COc1ccc(C(=O)CCC(=O)NC2=NCCS2)cc1 | -81* | 0% | 5% | x | -3% | -4%
OCC1OC(n2nnc3ccccc32)C(O)C(O)C1O (configuration not stated) | -1 | 3% | -6% | -92%* | -20% | -4%
Cc1ccccc1Cn1c(=O)c2c(nc3n2CCN3Cc2ccco2)n(C)c1=O | -1 | x | 5% | i | 7.9µM* | -3%
O=C(NCc1nnc2n1CCN(Cc1cccc(C(F)(F)F)c1)CC2)c1ccncc1 | x | x | x | x | x | -4%
